From ChEMBL document CHEMBL2218924, “A broad activity screen in support of a chemogenomic map for kinase signalling research and drug discovery” (Biochem J, 2013)

What was measured:
[1] = molecular target: T1, Inhibitor of nuclear factor kappa-B kinase subunit alpha (Homo sapiens) (UniProt O15111); details: at 10 µM
T1 sequence (whole entry): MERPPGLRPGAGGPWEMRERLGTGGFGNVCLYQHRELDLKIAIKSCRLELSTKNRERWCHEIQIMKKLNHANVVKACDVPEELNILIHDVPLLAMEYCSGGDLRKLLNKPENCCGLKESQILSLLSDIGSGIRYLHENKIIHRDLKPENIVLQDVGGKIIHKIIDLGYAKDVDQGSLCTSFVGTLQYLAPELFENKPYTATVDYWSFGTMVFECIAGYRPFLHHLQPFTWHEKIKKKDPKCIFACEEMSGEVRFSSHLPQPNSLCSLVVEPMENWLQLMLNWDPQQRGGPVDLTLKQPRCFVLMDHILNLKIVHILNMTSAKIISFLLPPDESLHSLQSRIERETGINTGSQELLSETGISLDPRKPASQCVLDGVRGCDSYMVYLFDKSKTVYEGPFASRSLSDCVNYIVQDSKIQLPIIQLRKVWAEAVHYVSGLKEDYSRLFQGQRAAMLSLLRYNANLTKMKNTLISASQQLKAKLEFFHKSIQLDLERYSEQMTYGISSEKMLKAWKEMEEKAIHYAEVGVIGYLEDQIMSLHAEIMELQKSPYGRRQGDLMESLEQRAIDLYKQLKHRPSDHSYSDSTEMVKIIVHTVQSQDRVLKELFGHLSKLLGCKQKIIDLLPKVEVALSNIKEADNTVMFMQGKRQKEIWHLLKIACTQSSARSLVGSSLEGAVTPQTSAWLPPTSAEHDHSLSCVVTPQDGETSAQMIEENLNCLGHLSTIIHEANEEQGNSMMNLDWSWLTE

[2] = molecular target: T2, Inhibitor of nuclear factor kappa-B kinase subunit beta (Homo sapiens) (UniProt O14920); details: at 10 µM
T2 sequence (whole entry): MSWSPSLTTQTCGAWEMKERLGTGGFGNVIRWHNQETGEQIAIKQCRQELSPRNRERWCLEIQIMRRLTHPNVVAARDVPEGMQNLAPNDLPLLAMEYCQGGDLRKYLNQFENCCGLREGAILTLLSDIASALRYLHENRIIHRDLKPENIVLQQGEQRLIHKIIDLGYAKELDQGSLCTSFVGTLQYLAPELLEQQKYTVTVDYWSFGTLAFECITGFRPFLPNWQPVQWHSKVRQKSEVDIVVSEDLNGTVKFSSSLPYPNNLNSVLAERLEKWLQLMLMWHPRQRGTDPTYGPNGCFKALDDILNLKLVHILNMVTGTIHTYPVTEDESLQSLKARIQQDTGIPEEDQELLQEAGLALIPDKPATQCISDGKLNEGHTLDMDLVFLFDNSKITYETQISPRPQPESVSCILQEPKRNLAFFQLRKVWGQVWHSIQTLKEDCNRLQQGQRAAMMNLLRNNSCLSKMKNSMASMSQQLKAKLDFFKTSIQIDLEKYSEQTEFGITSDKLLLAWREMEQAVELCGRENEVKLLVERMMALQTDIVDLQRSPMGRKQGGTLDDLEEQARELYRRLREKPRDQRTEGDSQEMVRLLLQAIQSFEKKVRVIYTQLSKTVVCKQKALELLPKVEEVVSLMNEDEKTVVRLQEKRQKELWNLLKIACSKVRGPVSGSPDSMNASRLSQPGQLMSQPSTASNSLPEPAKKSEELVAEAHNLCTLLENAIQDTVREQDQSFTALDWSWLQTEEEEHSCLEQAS

[3] = molecular target: Insulin receptor (Homo sapiens) (UniProt P06213); details: at 1 µM
[4] = molecular target: Interleukin-1 receptor-associated kinase 1 (Homo sapiens) (UniProt P51617); details: at 1 µM
[5] = molecular target: Interleukin-1 receptor-associated kinase 1 (Homo sapiens) (UniProt P51617); details: at 10 µM
[6] = molecular target: T3, Interleukin-1 receptor-associated kinase 4 (Homo sapiens) (UniProt Q9NWZ3); details: at 1 µM
T3 sequence (whole entry): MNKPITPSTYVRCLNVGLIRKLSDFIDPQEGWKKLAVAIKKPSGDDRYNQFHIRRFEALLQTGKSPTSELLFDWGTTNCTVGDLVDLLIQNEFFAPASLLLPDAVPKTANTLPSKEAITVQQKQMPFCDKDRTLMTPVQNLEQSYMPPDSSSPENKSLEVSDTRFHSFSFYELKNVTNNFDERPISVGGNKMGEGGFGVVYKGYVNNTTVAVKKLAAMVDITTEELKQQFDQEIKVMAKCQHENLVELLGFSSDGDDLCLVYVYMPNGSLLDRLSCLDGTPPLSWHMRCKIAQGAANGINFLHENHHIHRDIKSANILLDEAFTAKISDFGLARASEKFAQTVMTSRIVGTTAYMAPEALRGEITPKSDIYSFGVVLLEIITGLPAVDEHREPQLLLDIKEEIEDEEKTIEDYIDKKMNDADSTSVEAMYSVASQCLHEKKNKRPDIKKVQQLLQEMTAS

[7] = molecular target: T3, Interleukin-1 receptor-associated kinase 4 (Homo sapiens); details: at 10 µM
[8] = molecular target: T4, Tyrosine-protein kinase ITK/TSK (Homo sapiens) (UniProt Q08881); details: at 1 µM
T4 sequence (whole entry): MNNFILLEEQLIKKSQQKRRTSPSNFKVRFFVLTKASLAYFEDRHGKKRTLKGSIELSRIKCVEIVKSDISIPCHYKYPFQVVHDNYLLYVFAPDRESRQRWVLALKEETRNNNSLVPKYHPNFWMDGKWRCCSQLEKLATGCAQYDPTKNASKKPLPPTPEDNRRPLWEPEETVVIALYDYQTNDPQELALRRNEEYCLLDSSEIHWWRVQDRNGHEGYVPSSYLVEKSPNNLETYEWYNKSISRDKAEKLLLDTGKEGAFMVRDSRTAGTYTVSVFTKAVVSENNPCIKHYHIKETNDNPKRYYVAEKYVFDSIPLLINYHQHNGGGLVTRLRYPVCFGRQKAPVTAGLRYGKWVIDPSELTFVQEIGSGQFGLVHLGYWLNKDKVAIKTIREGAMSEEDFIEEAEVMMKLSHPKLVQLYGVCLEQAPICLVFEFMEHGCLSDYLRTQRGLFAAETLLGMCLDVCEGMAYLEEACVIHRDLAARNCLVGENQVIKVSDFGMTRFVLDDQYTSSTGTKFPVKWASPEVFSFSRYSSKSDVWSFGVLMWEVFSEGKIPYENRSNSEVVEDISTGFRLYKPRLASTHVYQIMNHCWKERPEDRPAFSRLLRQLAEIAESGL

[9] = molecular target: T4, Tyrosine-protein kinase ITK/TSK (Homo sapiens); details: at 10 µM
[10] = molecular target: T1, Inhibitor of nuclear factor kappa-B kinase subunit alpha (Homo sapiens); details: at 1 µM
[11] = molecular target: T2, Inhibitor of nuclear factor kappa-B kinase subunit beta (Homo sapiens); details: at 1 µM
[12] = molecular target: Insulin receptor (Homo sapiens) (UniProt P06213); details: at 10 µM
[13] = molecular target: Insulin receptor (Homo sapiens) (UniProt P06213); details: at 1 µM; remark: listed apart in the source
[14] = molecular target: Insulin receptor (Homo sapiens) (UniProt P06213); details: at 10 µM; remark: listed apart in the source
[15] = molecular target: Insulin receptor-related protein (Homo sapiens) (UniProt P14616); details: at 1 µM
[16] = molecular target: Insulin receptor-related protein (Homo sapiens) (UniProt P14616); details: at 10 µM
[17] = molecular target: Tyrosine-protein kinase JAK2 (Homo sapiens) (UniProt O60674); details: at 1 µM
[18] = molecular target: Tyrosine-protein kinase JAK2 (Homo sapiens) (UniProt O60674); details: at 10 µM
[19] = molecular target: T5, Tyrosine-protein kinase JAK3 (Homo sapiens) (UniProt P52333); details: at 1 µM
T5 sequence (whole entry): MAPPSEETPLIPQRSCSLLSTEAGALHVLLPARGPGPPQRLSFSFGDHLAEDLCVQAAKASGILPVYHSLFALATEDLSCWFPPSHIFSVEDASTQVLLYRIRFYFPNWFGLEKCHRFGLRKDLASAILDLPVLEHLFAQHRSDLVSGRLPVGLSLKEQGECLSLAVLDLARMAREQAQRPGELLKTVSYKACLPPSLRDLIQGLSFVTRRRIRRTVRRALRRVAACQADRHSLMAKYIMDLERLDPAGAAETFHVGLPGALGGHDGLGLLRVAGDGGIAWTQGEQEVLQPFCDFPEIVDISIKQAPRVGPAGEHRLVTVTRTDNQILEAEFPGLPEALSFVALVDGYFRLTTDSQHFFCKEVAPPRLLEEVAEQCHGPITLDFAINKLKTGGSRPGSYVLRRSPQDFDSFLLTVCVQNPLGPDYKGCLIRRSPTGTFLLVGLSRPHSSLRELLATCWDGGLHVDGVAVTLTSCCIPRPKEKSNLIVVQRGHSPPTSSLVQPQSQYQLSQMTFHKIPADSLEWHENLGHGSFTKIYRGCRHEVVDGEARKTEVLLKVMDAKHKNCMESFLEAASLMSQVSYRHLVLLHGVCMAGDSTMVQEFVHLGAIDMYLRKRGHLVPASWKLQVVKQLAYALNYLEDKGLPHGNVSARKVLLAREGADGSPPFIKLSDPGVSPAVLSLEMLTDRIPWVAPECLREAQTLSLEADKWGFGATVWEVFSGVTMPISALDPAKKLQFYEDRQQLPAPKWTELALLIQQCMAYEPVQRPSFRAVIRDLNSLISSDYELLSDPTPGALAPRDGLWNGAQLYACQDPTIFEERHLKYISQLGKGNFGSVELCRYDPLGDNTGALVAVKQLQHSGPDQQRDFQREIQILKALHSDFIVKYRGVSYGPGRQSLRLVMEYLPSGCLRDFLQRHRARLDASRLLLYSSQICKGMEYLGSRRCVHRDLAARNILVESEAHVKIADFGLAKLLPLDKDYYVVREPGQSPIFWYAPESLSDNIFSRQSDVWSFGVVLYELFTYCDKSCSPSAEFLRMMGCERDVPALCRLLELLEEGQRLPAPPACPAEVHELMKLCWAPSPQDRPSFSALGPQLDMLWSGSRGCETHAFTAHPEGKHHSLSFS

[20] = molecular target: T5, Tyrosine-protein kinase JAK3 (Homo sapiens); details: at 10 µM

Sequence of Interleukin-1 receptor-associated kinase 1 (Homo sapiens) (P51617 whole entry, looked up): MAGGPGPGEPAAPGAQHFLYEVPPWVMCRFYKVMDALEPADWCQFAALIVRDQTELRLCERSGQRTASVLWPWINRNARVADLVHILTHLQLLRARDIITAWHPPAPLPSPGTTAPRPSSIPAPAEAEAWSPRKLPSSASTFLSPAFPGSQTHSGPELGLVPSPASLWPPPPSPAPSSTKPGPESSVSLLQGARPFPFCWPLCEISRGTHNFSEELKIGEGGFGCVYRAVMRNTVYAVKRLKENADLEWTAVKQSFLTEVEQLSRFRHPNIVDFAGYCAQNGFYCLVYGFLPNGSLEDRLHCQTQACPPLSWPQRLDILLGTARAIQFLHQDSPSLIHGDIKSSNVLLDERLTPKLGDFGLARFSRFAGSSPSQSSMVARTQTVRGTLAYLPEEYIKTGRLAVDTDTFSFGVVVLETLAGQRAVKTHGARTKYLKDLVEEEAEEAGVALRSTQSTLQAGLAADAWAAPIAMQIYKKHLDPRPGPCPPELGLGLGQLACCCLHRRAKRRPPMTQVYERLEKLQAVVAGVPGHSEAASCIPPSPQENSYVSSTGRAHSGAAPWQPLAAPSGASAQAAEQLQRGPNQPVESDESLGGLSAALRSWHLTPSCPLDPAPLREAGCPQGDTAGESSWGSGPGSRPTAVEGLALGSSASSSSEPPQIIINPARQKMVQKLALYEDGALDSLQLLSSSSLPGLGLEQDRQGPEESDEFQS
Sequence of Insulin receptor (Homo sapiens) (P06213 28-758 limits assumed): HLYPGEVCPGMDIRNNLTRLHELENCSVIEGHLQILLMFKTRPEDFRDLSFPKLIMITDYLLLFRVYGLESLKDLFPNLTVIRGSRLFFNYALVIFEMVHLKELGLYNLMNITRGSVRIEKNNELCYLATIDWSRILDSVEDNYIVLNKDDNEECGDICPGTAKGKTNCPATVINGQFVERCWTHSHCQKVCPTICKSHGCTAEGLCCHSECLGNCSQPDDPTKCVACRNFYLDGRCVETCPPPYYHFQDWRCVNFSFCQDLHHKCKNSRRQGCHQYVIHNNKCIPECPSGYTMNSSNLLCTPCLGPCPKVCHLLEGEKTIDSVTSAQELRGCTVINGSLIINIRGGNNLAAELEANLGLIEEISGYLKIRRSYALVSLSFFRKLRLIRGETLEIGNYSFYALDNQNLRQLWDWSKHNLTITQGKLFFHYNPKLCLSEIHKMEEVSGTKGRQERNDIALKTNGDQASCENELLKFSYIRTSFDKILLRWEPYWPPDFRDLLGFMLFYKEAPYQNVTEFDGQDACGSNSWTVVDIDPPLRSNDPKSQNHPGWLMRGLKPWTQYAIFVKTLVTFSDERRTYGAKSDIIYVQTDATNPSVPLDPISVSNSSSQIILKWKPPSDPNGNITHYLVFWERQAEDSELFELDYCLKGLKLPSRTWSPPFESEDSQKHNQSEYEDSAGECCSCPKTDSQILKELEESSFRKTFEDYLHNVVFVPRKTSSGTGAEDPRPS
Sequence of Insulin receptor (Homo sapiens) (P06213 763-1382 limits assumed): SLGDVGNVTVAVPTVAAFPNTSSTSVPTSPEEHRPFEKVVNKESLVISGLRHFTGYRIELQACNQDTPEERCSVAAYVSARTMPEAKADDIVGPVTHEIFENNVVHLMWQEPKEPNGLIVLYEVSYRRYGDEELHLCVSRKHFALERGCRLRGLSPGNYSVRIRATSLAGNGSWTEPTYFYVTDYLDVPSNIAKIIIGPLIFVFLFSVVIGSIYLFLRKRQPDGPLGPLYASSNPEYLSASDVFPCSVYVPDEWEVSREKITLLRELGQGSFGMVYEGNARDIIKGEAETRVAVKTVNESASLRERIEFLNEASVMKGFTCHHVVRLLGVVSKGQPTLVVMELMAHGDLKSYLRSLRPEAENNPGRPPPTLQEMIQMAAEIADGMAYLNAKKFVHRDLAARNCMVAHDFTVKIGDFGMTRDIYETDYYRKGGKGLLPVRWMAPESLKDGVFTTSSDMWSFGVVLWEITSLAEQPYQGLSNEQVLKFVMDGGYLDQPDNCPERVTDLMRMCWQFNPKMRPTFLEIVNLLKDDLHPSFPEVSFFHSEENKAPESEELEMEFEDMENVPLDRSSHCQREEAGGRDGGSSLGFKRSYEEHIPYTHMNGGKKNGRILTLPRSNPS
Sequence of Insulin receptor-related protein (Homo sapiens) (P14616 27-742 limits assumed): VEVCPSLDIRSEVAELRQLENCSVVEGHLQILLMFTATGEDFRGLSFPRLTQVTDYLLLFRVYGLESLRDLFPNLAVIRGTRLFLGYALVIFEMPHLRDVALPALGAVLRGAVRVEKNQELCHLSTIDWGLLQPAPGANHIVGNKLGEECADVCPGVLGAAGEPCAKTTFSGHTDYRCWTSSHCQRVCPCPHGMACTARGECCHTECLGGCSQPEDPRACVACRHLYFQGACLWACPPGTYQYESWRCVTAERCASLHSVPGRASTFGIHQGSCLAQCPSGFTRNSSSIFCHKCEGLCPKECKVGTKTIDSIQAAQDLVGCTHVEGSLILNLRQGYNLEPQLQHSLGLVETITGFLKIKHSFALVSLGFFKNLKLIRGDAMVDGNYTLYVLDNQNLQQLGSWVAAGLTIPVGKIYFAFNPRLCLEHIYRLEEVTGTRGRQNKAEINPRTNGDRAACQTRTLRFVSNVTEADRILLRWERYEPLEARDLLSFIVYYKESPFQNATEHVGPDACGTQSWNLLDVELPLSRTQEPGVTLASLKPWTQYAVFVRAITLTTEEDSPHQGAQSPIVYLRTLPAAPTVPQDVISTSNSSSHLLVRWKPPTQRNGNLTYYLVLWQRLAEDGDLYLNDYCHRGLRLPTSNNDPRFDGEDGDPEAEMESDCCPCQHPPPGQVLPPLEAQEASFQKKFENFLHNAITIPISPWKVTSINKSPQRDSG
Sequence of Insulin receptor-related protein (Homo sapiens) (P14616 747-1297 limits assumed): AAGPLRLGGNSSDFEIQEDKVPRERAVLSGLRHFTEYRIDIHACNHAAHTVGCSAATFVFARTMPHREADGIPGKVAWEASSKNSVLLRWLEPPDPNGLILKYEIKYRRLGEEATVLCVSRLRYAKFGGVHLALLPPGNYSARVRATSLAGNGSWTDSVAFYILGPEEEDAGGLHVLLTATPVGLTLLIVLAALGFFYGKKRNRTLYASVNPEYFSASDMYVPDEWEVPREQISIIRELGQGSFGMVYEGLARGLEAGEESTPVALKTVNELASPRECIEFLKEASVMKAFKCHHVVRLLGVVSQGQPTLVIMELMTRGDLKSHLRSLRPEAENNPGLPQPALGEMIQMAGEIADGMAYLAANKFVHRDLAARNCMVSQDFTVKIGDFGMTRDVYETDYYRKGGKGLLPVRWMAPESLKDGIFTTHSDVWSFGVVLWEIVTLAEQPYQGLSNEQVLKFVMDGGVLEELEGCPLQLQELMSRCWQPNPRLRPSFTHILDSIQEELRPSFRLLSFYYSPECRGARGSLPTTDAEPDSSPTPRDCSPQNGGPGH
Sequence of Tyrosine-protein kinase JAK2 (Homo sapiens) (O60674 whole entry): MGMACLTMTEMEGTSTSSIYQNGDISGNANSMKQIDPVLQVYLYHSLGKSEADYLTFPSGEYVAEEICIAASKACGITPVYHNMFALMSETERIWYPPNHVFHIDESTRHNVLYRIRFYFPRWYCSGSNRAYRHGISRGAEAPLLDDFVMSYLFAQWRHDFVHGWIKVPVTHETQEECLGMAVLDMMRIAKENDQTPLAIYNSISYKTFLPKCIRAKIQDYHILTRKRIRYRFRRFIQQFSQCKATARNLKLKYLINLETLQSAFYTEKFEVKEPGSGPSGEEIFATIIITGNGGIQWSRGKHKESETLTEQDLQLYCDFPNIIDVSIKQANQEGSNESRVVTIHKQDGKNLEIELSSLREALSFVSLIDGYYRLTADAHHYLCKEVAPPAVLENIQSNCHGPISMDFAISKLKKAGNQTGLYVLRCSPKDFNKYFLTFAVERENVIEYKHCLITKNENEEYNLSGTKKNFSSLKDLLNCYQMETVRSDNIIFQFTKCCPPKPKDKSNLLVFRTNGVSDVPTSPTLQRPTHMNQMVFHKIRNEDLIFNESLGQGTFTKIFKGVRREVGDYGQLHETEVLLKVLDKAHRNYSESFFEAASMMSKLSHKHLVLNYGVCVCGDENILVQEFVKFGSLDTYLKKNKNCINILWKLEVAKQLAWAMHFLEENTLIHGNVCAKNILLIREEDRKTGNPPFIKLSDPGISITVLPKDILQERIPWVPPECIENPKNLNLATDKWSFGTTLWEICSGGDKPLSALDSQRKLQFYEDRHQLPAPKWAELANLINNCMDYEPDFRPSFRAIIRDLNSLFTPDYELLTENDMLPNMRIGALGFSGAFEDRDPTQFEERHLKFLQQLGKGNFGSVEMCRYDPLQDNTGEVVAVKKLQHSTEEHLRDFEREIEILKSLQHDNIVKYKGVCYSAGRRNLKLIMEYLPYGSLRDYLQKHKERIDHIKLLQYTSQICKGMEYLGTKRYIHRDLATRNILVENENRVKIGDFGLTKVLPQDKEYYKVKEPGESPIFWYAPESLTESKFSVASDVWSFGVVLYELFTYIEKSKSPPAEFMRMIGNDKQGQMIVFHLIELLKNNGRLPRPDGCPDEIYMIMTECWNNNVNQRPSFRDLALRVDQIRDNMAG

| SMILES | residual activity [1] [%] | residual activity [2] [%] | residual activity [3] [%] | residual activity [4] [%] | residual activity [5] [%] | residual activity [6] [%] | residual activity [7] [%] | residual activity [8] [%] | residual activity [9] [%] | residual activity [10] [%] | residual activity [11] [%] | residual activity [12] [%] | residual activity [13] [%] | residual activity [14] [%] | residual activity [15] [%] | residual activity [16] [%] | residual activity [17] [%] | residual activity [18] [%] | residual activity [19] [%] | residual activity [20] [%] |
| --- | --- | --- | --- | --- | --- | --- | --- | --- | --- | --- | --- | --- | --- | --- | --- | --- | --- | --- | --- | --- |
| c1cc(-c2cnn3cc(-c4ccc(OCCN5CCCCC5)cc4)cnc23)ccn1 | 86 | 85 | 138 | 23 | 2 | 81 | 18 | 54 | 9 | – | – | – | – | – | – | – | – | – | – | – |
| O=C1Nc2ccc3ncsc3c2/C1=C/c1c[nH]cn1 | 1 | 25 | 85 | 28 | 7 | 41 | 15 | 67 | 21 | 8 | 68 | 31 | 80 | 36 | 119 | 36 | 59 | 18 | 16 | 3 |
| O=c1[nH]c2ccccc2n1C1CCN(Cc2ccc(-c3nc4cc5[nH]cnc5cc4nc3-c3ccccc3)cc2)CC1 | 109 | 102 | 119 | 103 | 88 | 106 | 93 | 99 | 95 | 118 | 101 | 75 | 103 | 98 | 124 | 95 | 120 | 107 | 110 | 126 |
| CCc1nc(-c2ccc(OC)cc2)[nH]c1-c1ccncc1 | 104 | 112 | – | – | – | – | – | – | – | 100 | 119 | – | – | – | – | – | 100 | 105 | 113 | 103 |
| CC(C)[C@H](CO)Nc1nc(Nc2cccc(Cl)c2)c2ncn(C(C)C)c2n1 | – | – | 81 | 81 | 23 | 45 | 9 | 68 | 11 | – | 116 | 33 | 34 | 4 | 83 | 3 | – | 73 | – | – |
| COc1ccc2c(c[n+](C)c3c4cc5c(cc4ccc23)OCO5)c1OC | 83 | 84 | – | 96 | 83 | – | 83 | 99 | 91 | 97 | – | 130 | 99 | 84 | 130 | 76 | 80 | 121 | 91 | 67 |
| O=C1c2ccccc2-c2nc3nnnn3nc21 | – | 81 | 121 | 109 | 103 | 129 | 108 | – | – | – | 111 | 102 | 104 | 109 | – | – | 111 | – | 103 | – |
| COc1ccc2c(c1)/C(=C/c1cnc[nH]1)C(=O)N2 | 23 | 59 | – | – | 37 | – | – | – | 42 | 74 | – | – | – | – | – | – | – | 29 | 48 | 10 |
| O=[N+]([O-])/C=C/c1ccc2c(c1)OCO2 | 94 | 95 | 117 | 95 | 83 | 116 | 107 | 105 | 100 | 91 | 98 | 85 | 96 | 102 | 106 | 82 | 73 | 118 | 114 | 108 |
